Molecules are shown by their SMILES. This is part of a sample that, as a whole, favours compounds with a hit. Of some 83,000 tested, about 20% had one in any assay.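 For each line, cells grew in 96-well plates with the test compound present at a single concentration for 48 hours.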 The source made the active and inactive calls. Rule for the calls: active = growth percent below 10; inactive = the rest.

This test concerns RXF 393 renal. Nature of the test: NCI-60 one-dose screen, 48 h (100 = growth as untreated, 0 = no growth, -100 = all killed). The following applies: 10 µM.
Turning to `Cc1ccc(-c2nc3ccc(C(=O)N=Nc4c(O)[nH]c5ccc(Br)cc45)cc3[nH]2)cc1`, the growth is 66.1% (inactive). The figure for `CCCCCc1ccc(S(=O)(=O)Nc2cc(-c3csc(N(C)C(C)=O)n3)ccc2N2CCN(C)CC2)cc1` is -73.8% (active); for `Cc1ccc(NC(=O)NCn2c(=O)[nH]c3ccccc3c2=O)cc1` it is 30.3% (inactive). The figure for `Cc1ccc(C(=O)NCCCNc2nc(Nc3ccc(N4CCN(C)CC4)cc3)nc3ccsc23)cc1` is -53.1% (active). In the case of `CNC(=O)c1cccc(N2CCc3c2ccc(NC(=O)Nc2ccc(N4CCN(C)CC4)c(C(F)(F)F)c2)c3F)c1` it was -85.3% (active). For the compound `COC1CC(Cn2cc(COc3ccc4ccc(=O)oc4c3)nn2)C(OCc2ccccc2)C(OCc2ccccc2)C1OCc1ccccc1` (stereo unspecified), the growth is 80.1% (inactive). The figure for `Cc1ccc(NC(=O)c2ccc(-n3c(=O)[nH]c4ccccc4c3=O)cc2)cc1` is 54.3% (inactive); for `O=C(Cn1cc(CSc2nnc3oc4ccccc4n23)nn1)Nc1ccc(Br)cc1` it is 6.71% (active). In the case of `C=C(C)[C@@H]1CC[C@]2(C)[C@H](CC=C3[C@@H]4CC(C)(C)CC[C@]4(C(=O)N4CCOCC4)CC[C@]32C)[C@@]1(C)CCCN` it was -90.9% (active); in that of `CC(=C(c1ccc(OCCN2CCCCC2)cc1)c1ccc(OCCN2CCCCC2)cc1)c1ccccc1`, -66.2% (active).

As to `CN1CCN(c2ccc(Nc3nc(NCCCNC(=O)c4ccccc4)c4sccc4n3)cc2)CC1`, the growth was 2.61% (active). In the case of `O=C(CS(=O)(=O)c1oc(-c2ccc(Cl)cc2)nc1S(=O)(=O)c1ccccc1)N1CCCC1` it was -97.8% (active); in that of `CC1(C)CC[C@]2(C(=O)N3CCOCC3)CC[C@]3(C)C(=CC[C@@H]4[C@@]5(C)CC[C@H](NCO)C(C)(C)[C@@H]5CC[C@]43C)[C@H]2C1`, -95% (active); in that of `CC(=O)NCC1=C(C)C=C2C(=O)[C@](C)(O)C3(CC3)C(C)=C21`, -74.7% (active). The figure for `C#Cc1ccc(S(=O)(=O)Nc2cccc(-c3csc(NC(C)=O)n3)c2)cc1` is 88.4% (inactive); for `C=C[C@H]1[C@H](O[C@@H]2OC(CO)[C@@H](O)[C@H](O)C2OC(=O)c2c(O)cc(O)cc2-c2cccc(O)c2)OC=C2C(=O)OCC[C@H]21` (stereo partly specified) it is 104% (inactive); for `O=C(c1ccc(-n2c(=O)[nH]c3ccccc3c2=O)cc1)N1CCOCC1` it is 127% (inactive). In the case of `CCN(CC)CCOc1ccc(C(=C(C)c2ccccc2)c2ccc(OCCN(CC)CC)cc2)cc1` it was -74.5% (active); in that of `CNC(=O)c1cc(-c2ccc(NC(=O)Nc3ccc(C)cc3)cc2)nc2cccnc12`, 100% (inactive).

As for `O=C(Cn1cc(CSc2nnc3oc4ccccc4n23)nn1)Nc1cccc(Cl)c1`, the growth is 76.8% (inactive). For the compound `CC1(C)CC[C@]2(C(=O)NCCCNCCCCNCCCN)CC[C@]3(C)C(=CC[C@@H]4[C@@]5(C)Cc6c([nH]c7ccccc67)C(C)(C)[C@@H]5CC[C@]43C)[C@H]2C1`, the growth is 78.1% (inactive). In the case of `CCC(C)S(=O)(=O)c1oc(-c2ccc(C)cc2)nc1S(=O)(=O)c1ccccc1` (stereo unspecified) it was -98% (active); in that of `CC(=O)Nc1nc(-c2ccc(N3CCN(C)CC3)c(NS(=O)(=O)c3cccc4c(N(C)C)cccc34)c2)cs1`, 19.6% (inactive); in that of `N[C@@H](CSSC[C@H](N)C(=O)Nc1ccc(OCC2CCCC2)cc1)C(=O)Nc1ccc(OCC2CCCC2)cc1`, -94.1% (active). In the case of `O=C(Nc1ccncc1)c1ccc(-n2c(=O)[nH]c3ccccc3c2=O)cc1` it was 88.9% (inactive); in that of `CN1CCN(c2ccc(Nc3nc(NCCCNC(=O)c4ccc(F)cc4)c4sccc4n3)cc2)CC1`, 10.8% (inactive); in that of `CC1(C)CC[C@]2(C(=O)O)CC[C@]3(C)C(=CC[C@@H]4[C@@]5(C)C/C(=C/c6ccncc6)[C@H](O)C(C)(C)[C@@H]5CC[C@]43C)[C@@H]2C1`, 24.2% (inactive). In the case of `Cc1cc2c(c(O)c1Br)-c1ncoc1C(=O)[C@]1(C)CC[C@H](C(C)C)[C@H]21` it was 60.6% (inactive). As for `Cc1ccc(/C=C(\C#N)n2nnc3c(F)cccc32)cc1`, the growth is -4.78% (active).

For `Cc1cc(C)nc(SCC(=O)Nc2ccc(S(N)(=O)=O)cc2)n1`, the growth was 96% (inactive). In the case of `COc1ccc(-c2nc(S(=O)(=O)c3ccc(C)cc3)c(S(=O)(=O)CC(=O)N(C)Cc3ccccc3)o2)cc1` it was -54.4% (active); in that of `O=c1[nH][nH]c(Nc2ccccc2)c1N=Nc1ccc(F)cc1`, 83.1% (inactive).

As for `CN1CCN(c2ccc(Nc3nc(NCCCNC(=O)C4CCCCC4)c4sccc4n3)cc2)CC1`, the growth was -36% (active). With `COc1ccc(-c2nc(S(=O)(=O)c3ccccc3)c(S(C)(=O)=O)o2)cc1`, the growth is -90.8% (active).

Turning to `c1ccc(C(=C(c2ccc(OCCN3CCCCC3)cc2)c2ccc(OCCN3CCCCC3)cc2)C2CCCC2)cc1`, the growth was 29.1% (inactive). The figure for `COc1ccc(C(C)=C(c2ccc(OCCCN(C)C)cc2)c2ccc(OCCCN(C)C)cc2)cc1` is -94.6% (active).

Source of the values: PubChem BioAssay (NCI).
